Consider 19 compounds from PubChem BioAssay (NCATS).

Records with an inconclusive call do not appear. Values without a mark were called inactive. Activity calls are given as the source filed them. Calls follow the shape of the dose curve; as a rule, active = well fitted inhibition curve with a large enough effect; inconclusive = small, poorly fitted or top-dose-only effect; inactive = flat fitted curve, though single readings scatter.

The subject of one experiment is CRL-7250. The experiment can be described thus: Cytotoxic Profiling of Annotated Libraries Using Quantitative High-Throughput Screening (AID 1296008). Also: potency is read from the fitted curve at half-maximal effect. As to max response: % is scaled to controls: 0 for no effect and ±100 for the full control effect. As to conditions: Five cell lines viability, CellTiter-Glo ATP luminescence, 48-72 h; max response: hits give low values. A digest of the protocol:
(§1)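 Compounds were pin-transferred onto cells and incubated 48 or 72 hr at 37 degree Celsius, 95% humidity. CellTiter-Glo was added, plates sat 10 min at room temperature, then ATP-coupled luminescence was imaged as the viability read-out.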

In a further experiment the test system is HEK293. The description is as above. The note with it: Five cell lines viability, CellTiter-Glo ATP luminescence, 48-72 h; max response: hits give low values. The essentials: as §1
In general terms: ATP-based viability assays read luminescence as a measure of living cells.

Experiment [1] has as its system HaCat. The description is as above. The note with it: Five cell lines viability, CellTiter-Glo ATP luminescence, 48-72 h; max response: hits give low values. A digest of the protocol:
as §1

A further experiment relates to KB-3-1. The experiment is described as above. As to conditions: Five cell lines viability, CellTiter-Glo ATP luminescence, 48-72 h; max response: hits give low values. The essentials: as §1
For a further experiment, the system named is NIH3T3. The experiment is described as above. The note with it: Five cell lines viability, CellTiter-Glo ATP luminescence, 48-72 h; max response: hits give low values. A digest of the protocol: as §1
In experiment [2] the test system is HACAT. The experiment is described as follows: qHTS assay to identify novel small-molecules to repurpose for Merkel cell carcinoma treatment (AID 1296009). The note with it: MCC and control cell lines, CellTiter-Glo viability, 72 h; series mostly up to 44.8 µM. The essentials:
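Viability readout: ATP luminescence (CellTiter-Glo) after 72 hr drug exposure at 37 degree celsius. Dose-response format was 8 points for NPC and 11 points for MIPE; data normalized to in-plate controls.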
A general note: Quantitative high-throughput screening tests each substance at several concentrations.
Also: nearly all actives have a fitted effect of over 60% in size.

Take `O=C(CCCCN1CCOCC1)Nc1ccc(-c2cccnc2)cc1`: the max response in the experiment on CRL-7250 is -12%; in the experiment on HEK293, 0.956%; in the experiment on HaCat [1], -1.44%; in the experiment with KB-3-1, 3.7%; in the experiment with NIH3T3, 4.47%.
For the compound `CC(=O)O[C@H]1CC(C)(C)CC2[C@@]13[C@H](O)C[C@]1(C)[C@@]2(CCC2[C@@]4(C)CC[C@H](O[C@@H]5OC[C@H](O[C@@H]6O[C@H](CO)[C@@H](O)[C@H](O)[C@H]6O[C@@H]6OC[C@@H](O)[C@H](O)[C@H]6O)[C@H](O)[C@H]5O[C@@H]5O[C@H](CO)[C@@H](O)[C@H](O)[C@H]5O)C(C)(C)C4CC[C@]21C)O[C@@H]3O` (some centres not stated), the Potency in the experiment on CRL-7250 is 2460 nM (active); with HEK293, 1950 nM (active); in the experiment on HaCat [1], 3480 nM (active); in the experiment with NIH3T3 it was 2760 nM (active). For the same compound, the max response with KB-3-1 was -24.8%.
As for `C[C@@H]1O[C@@H](O[C@H]2[C@H](OC(=O)[C@]34CCC(C)(C)C[C@H]3C3=CCC5[C@@]6(C)CC[C@H](O[C@@H]7O[C@H](C(=O)O)[C@@H](O)[C@H](O)[C@H]7O[C@@H]7O[C@H](CO)[C@H](O)[C@H](O)[C@H]7O)[C@@](C)(C=O)C6CC[C@@]5(C)[C@]3(C)C[C@H]4O)O[C@H](C)[C@H](O[C@@H]3O[C@H](C)[C@H](O)[C@H](O)[C@H]3O)[C@@H]2O)[C@H](O)[C@H](O)[C@H]1O[C@@H]1OC[C@@H](O)[C@H](O[C@@H]2O[C@H](CO)[C@@H](O)[C@H](O)[C@H]2O)[C@H]1O` (some centres not stated), the max response with CRL-7250 was -5.26%; with HEK293 it was -75.9%; with HaCat [1], -0.834%; in the experiment with KB-3-1 it was 9.53%; in the experiment with NIH3T3, 3.95%.
On to `C=C[C@H]1CN2CC[C@H]1C[C@@H]2C(O)c1ccnc2ccc(OC)cc12` (some centres not stated), for which, in the experiment on CRL-7250, the call was inactive. Further, the max response in the experiment on HEK293 is -7.03%; in the experiment with HaCat [1], 2.46%; with KB-3-1, 4.51%; in the experiment on NIH3T3 it was 3.58%.
On to `C=CC1(C)CC(OC(=O)/C(C)=C\COC(C)=O)C(C(=C)C(=O)O)C(O)C1C(=C)CO` (configuration not stated), for which the result with CRL-7250 was inactive. The max response in the experiment on HEK293 is -0.348%; in the experiment on HaCat [1] it was 3.73%; with KB-3-1 it was 8.05%; with NIH3T3, -3.05%.
`CC1=CCC(C(C)(C)O[C@@H]2O[C@H](CO[C@@H]3O[C@@H](C)[C@H](O)[C@@H](O)[C@H]3O)[C@@H](O)[C@H](O)[C@H]2O)CC1` (some centres not stated): the max response in the experiment on CRL-7250 is -8.36%; with HEK293, 2.02%; in the experiment with HaCat [1], 1.99%; in the experiment with NIH3T3 it was 2.56%. The compound was classed as inactive in the experiment on KB-3-1.
Turning to `CC(C)CN(C[C@@H](O)[C@H](Cc1ccccc1)NC(=O)O[C@@H]1CO[C@H]2OCC[C@H]21)S(=O)(=O)c1ccc(N)cc1`, the max response is 4.36% with CRL-7250; -6.82% with HEK293; -6.53% in the experiment on HaCat [1]; -3.21% in the experiment on KB-3-1; -1.09% with NIH3T3.
Turning to `OC/C=C/c1ccc(O[C@@H]2O[C@H](CO)[C@@H](O)[C@H](O)[C@H]2O)cc1`, the max response in the experiment with CRL-7250 was -14.7%; in the experiment on HEK293, -1.19%; with HaCat [1], 4.35%; in the experiment on KB-3-1 it was 3.13%; with NIH3T3, -0.785%.
Consider `CCc1cnn2c(NCc3ccc[n+]([O-])c3)cc(N3CCCCC3CCO)nc12` (configuration not stated), for which the Potency is 4.6 nM (active) in the experiment with CRL-7250; 13 nM (active) with HEK293; 46.1 nM (active) in the experiment with HaCat [1]; 9.2 nM (active) in the experiment on KB-3-1; 65.1 nM (active) with NIH3T3.
For the compound `CC(C)c1cccc2c(-c3ccccc3)cc(-c3ccc(-c4ccc(C(=O)O)cc4)[nH]3)nc12`, the max response in the experiment with CRL-7250 was -17.4%; with HEK293 it was -107%; in the experiment on KB-3-1, -3.11%; with NIH3T3, -3.94%. The result with HaCat [1] was inactive.
Take `OCCc1ccc(O[C@@H]2O[C@H](CO)[C@@H](O)[C@H](O)[C@H]2O)cc1`: the max response in the experiment on CRL-7250 is 2.72%; in the experiment with HEK293 it was 0.276%; in the experiment on HaCat [1], -3.11%; in the experiment with KB-3-1 it was -1.98%; in the experiment on NIH3T3, 2.39%.
The corresponding values for `CC(=O)OC1C(c2ccccc2)CCC(c2ccccc2)C1OC(C)=O` (configuration not stated) are 2.93%, -10.8%, 3.27%, 7.87% and 0.126%.
For `Cc1cc2c(c(=O)[nH]1)OC(C(O)CC(C)C)O2` (configuration not stated), in that order: -20.7%, -7.89%, -1.41%, -1.2% and -0.186%.
For `CCCN1CCN(c2ccc(C(=O)NC3(C(=O)NCC#N)CCCCC3)cc2)CC1`, in that order: -0.563%, -5.14%, -5.96%, -7.48% and 1.62%.
Take `Cc1ccc(C)c(OCCn2cc(C(=O)O)c3ccccc32)c1`: the max response was -3.65% with CRL-7250, -0.983% in the experiment with HEK293, 3.13% in the experiment with KB-3-1 and 4.52% with NIH3T3. Besides, the outcome with HaCat [1] was inactive. The Potency entry in the experiment on HACAT [2] was “inactive”.
For `CC1=CCC2C(C)(C)CCC[C@]2(C)[C@@]12CC[C@](C)(CC(=O)O)O2` (some centres not stated), the max response with CRL-7250 was -19.8%; in the experiment with HEK293, -11.7%; with HaCat [1], -3.64%; in the experiment on KB-3-1, -6.84%; with NIH3T3 it was -1.28%.
For `CC(=O)N1CCc2ccc(O)c(OC3OC(COC4OCC(O)(CO)C4O)C(O)C(O)C3O)c2C1Cc1ccc(O)cc1` (configuration not stated), in that order: -12.6%, -5.03%, -0.476%, 3.16% and -4.18%.
On to `N#C[C@@H]1CCCN1C(=O)CNC12CC3CC(CC(O)(C3)C1)C2`, for which the max response with CRL-7250 is 2.02%; with HEK293, -12.1%; in the experiment with HaCat [1], -2.22%; in the experiment with NIH3T3, -1.17%. The compound was classed as inactive in the experiment on KB-3-1.
In the case of `CN1C2CCC1CC(OC(=O)[C@H](CO)c1ccccc1)C2` (some centres not stated), the max response was 0.824% with CRL-7250, -10.6% with HEK293, -9.98% with KB-3-1 and -25.3% with NIH3T3. Further, in the experiment with HaCat [1], the call was inactive. Further, in the experiment with HACAT [2], the Potency entry is “inactive”.
